In the library only some 2.3% were active in any assay of this set; here they are far more common.
Nrf2 block: blocks Nrf2 signaling | Potency, µM (top dose mostly 46 µM), most hits filed as inhibitors | AID 504444 | hit rate 2.1% among 360,000 | A549 ARE-Fluc reporter, luciferase luminescence, 18-24 h; further: nearly all actives have a fitted effect of over 60% in size
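Two sequential reads on A549 ARE_Fluc cells exposed to compound for 18-24 h: a CellTiter-Fluor fluorescence read for viability, then a luciferase luminescence read for Nrf2/ARE activity.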
Nrf2 ARE act: activators of Nrf2 (ARE) signaling | AREc32 ARE-luciferase reporter (MCF7-derived line), luminescence, 24 h | Potency, µM (doses to about 46.1 µM), usual class: activators | hit rate 0.31% among 410,000; further: nearly all actives have a fitted effect of over 65% in size
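Nrf2 activation is followed as ARE-luciferase induction in the AREc32 line after one day of compound treatment; luminescence is read with Steady-Glo.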
IL2 activator: IL-2 activation | IL-2 activation reporter assay, cell-based qHTS; stimulated with anti-CD3/CD4/CD28 beads; in transgenic mouse T cells | activation, % (series mostly up to about 46 µM) | hit rate 0.065% among 360,000; in the data active means activation above about 50%; inconclusive means mostly about 30% to 49%
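Screening format: compound pinned onto unstimulated transgenic mouse T cells, 60 min incubation, then anti-CD3/anti-CD4/anti-CD28 bead stimulation for 18 hours at 37 degrees C, followed by EGFP and DsRed detection.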
A549 tox-1: kills or reduces viability of A549 cells in Nrf2 counter-screen; A549 ARE-Fluc cells, CellTiter-Fluor viability, 18-24 h; Potency, µM (highest dose often 46 µM), actives largely listed as inhibitors; hit rate 0.16% among 390,000; AID 504648
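Cytotoxicity counterscreen: CellTiter-Fluor fluorescence was measured in A549 ARE_Fluc cells after 18-24 h of compound exposure in a concentration series. The subsequent BugLite luminescent read reports ARE-luciferase activity.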
FLuc counter 3: counter-screen for Nrf2 inhibitors: firefly luciferase enzyme inhibition; shares compounds with Nrf2 block; purified firefly luciferase, luminescence inhibition; Potency, µM (top dose mostly 57.5 µM), most hits filed as inhibitors; hit rate 4% among 1,400; AID 720522; further: nearly all actives have a fitted effect of over 65% in size
Target sequence (P08659 whole entry, looked up): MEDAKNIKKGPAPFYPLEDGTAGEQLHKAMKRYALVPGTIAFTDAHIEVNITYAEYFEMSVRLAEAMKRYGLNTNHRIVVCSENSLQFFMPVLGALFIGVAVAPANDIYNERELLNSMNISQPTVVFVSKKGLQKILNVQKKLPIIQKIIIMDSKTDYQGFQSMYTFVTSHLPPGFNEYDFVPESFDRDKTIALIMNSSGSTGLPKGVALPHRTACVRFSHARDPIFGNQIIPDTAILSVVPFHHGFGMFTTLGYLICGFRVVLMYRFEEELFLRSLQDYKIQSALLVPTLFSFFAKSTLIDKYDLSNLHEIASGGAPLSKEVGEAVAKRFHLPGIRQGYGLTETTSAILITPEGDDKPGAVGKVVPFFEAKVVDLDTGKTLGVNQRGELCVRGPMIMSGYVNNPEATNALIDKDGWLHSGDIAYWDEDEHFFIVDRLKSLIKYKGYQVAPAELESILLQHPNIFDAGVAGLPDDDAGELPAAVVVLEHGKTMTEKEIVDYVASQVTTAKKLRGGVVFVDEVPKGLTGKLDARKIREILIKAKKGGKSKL
A549 tox-2: A549 cytotoxicity, Nrf2 inhibitor counterscreen | A549 ARE-Fluc cells, cytotoxicity counterscreen | shares compounds with Nrf2 block | Potency, µM (highest dose often 46.1 µM), most hits filed as inhibitors | hit rate 2% among 1,400 | AID 720523;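 further: cells exposed to compounds for 18 to 24 hours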
Nrf2 ARE inh: Nrf2 inhibition confirmed, A549 ARE-luciferase | shares compounds with Nrf2 block | A549 ARE-firefly luciferase reporter, luminescence | Potency, µM (highest dose often 46.1 µM), most hits filed as inhibitors | hit rate 74% among 1,400 | AID 720524; further: nearly all actives have a fitted effect of over 65% in size
Of the large screens only hits and unclear results are named; the others gave an inactive call (follow-up assays come after a bar, where shown). Unless noted, the call rests on the fitted dose curve; in most records, active means well fitted curve in the direction sought with a large enough effect; inconclusive means small, poorly fitted or top-dose-only effect, or another doubt; inactive means no such curve, though single readings can be large; an effect the other way counts as inactive or inconclusive.

CC(C)(C)c1ccc(/C=C2\Oc3cc(OC(=O)N4CCOCC4)ccc3C2=O)cc1	Nrf2 block inconclusive, A549 tox-1 inconclusive
CC1=CC(C)CC(C)OC(=O)CC(c2ccc(O)cc2)NC(=O)C(Cc2c(Br)[nH]c3ccccc23)N(C)C(=O)C(C)NC(=O)C(C)C1 (configuration not stated)	Nrf2 block 0.581µM, A549 tox-1 1.84µM | FLuc counter 3 inactive | A549 tox-2 inconclusive | Nrf2 ARE inh 1.46µM
C=C1C(=O)O[C@@H]2C[C@@H](C)[C@@H]3C=CC(=O)[C@@]3(C)[C@@H](OC(=O)CC(=O)O[C@H]3[C@@H]4C(=C)C(=O)O[C@@H]4C[C@@H](C)[C@@H]4C=CC(=O)[C@]43C)[C@H]12	Nrf2 block 2.59µM, A549 tox-1 14.6µM | FLuc counter 3 inconclusive | A549 tox-2 2.91µM | Nrf2 ARE inh 2.06µM
CC1(C)C(C(=O)N2CCN(c3ccc(Cl)cc3)CC2)C1(C)C	none
COc1cc2cc(C(=O)N3CC(COS(C)(=O)=O)c4ccc(O)cc43)[nH]c2c(OC)c1OC (configuration not stated)	Nrf2 block 0.058µM, A549 tox-1 inconclusive | FLuc counter 3 inactive | A549 tox-2 inconclusive | Nrf2 ARE inh inconclusive
C[C@H]1[C@@H](OS(=O)(=O)O)C[C@@H]2C[C@H]([C@@H](O)c3cc(=O)[nH]c(=O)[nH]3)NC3=NC[C@H]1N32	Nrf2 block 0.651µM | FLuc counter 3 inactive | Nrf2 ARE inh 0.231µM
CCCCCn1c(=O)c(C(=O)NCc2ccc(Cl)cc2)c(O)c2ccccc21	Nrf2 block inconclusive
CC(N)C(=O)NC1C2C(=C(O)CC(O)C2O)C(=O)OC1(C)C(Cl)Cl (configuration not stated)	Nrf2 block 1.64µM, A549 tox-1 2.06µM
O=C(c1cc(-c2cccc(Cl)c2)on1)N1CCOCC1	Nrf2 block inconclusive
CC(C)c1cccc(C(C)C)c1OC(=O)NC(=O)c1c(F)cccc1F	A549 tox-1 inconclusive
COc1ccc(C(=O)NCCn2cc(SCc3ccc(C(F)(F)F)cc3)c3ccccc32)cc1OC	Nrf2 block 18.4µM (no result: IL2 activator)
Cc1[nH]c2ccccc2c1C(=O)CN1CC=C(c2ccccc2)CC1	Nrf2 block inconclusive
CC1=CC2OC3CC4OC(=O)C=CC=CC(C(C)O)OCC(O)C5(C)OC5C(=O)OCC2(CC1O)C4(C)C31CO1 (configuration not stated)	Nrf2 block 0.411µM (no result: A549 tox-1) | FLuc counter 3 inactive | Nrf2 ARE inh 0.259µM
Cc1cc2c(cc(C(=O)N3CCC(C(=O)NC4CCCC4)CC3)n2Cc2c(F)cccc2Cl)o1	Nrf2 block 16.4µM
COC(=O)C1=C(c2cccc(OCc3ccccc3)c2)C[C@@H]2CC[C@H]1N2C(=O)NCc1cc(C)oc1C(F)(F)F	Nrf2 block inconclusive | FLuc counter 3 inactive | A549 tox-2 inactive | Nrf2 ARE inh inconclusive
C[C@@H]1O[C@@H](O[C@@H]2C=C3CC[C@@H]4[C@@H](CC[C@]5(C)[C@H](c6ccc(=O)oc6)CC[C@@]45O)[C@@]3(C)CC2)[C@H](O)[C@H](O)[C@H]1O	none (no result: Nrf2 block, Nrf2 ARE act, IL2 activator, A549 tox-1) | FLuc counter 3 inactive | A549 tox-2 inconclusive | Nrf2 ARE inh 0.0103µM
N#Cc1cn(C2OC(CO)C(O)C2O)c2ncnc(N)c12 (configuration not stated)	Nrf2 block inconclusive, A549 tox-1 inconclusive
Cc1ccccc1C(=O)Oc1cccc(Nc2ncnc3ccccc23)c1	Nrf2 block inconclusive
CCN(c1ccccc1)S(=O)(=O)c1ccc(NC(=O)c2cc(=O)c3ccccc3o2)cc1	Nrf2 block inconclusive (no result: IL2 activator)
CCOP(=O)(/C(C#N)=C(\C)O)c1ccccc1 (configuration not stated)	A549 tox-1 inconclusive
O=C(C(=O)N1CCOCC1)c1cn(Cc2c(F)cccc2Cl)c2ccccc12	none
O=C(c1ccccc1)c1ccc2nc(N3CCN(c4ccc(F)cc4)CC3)c3nncn3c2c1	Nrf2 block inconclusive (no result: IL2 activator)
C#CC(C)(CC)NC(=O)Cn1nnc(-c2ccc(OCc3ccccc3C)cc2)n1 (configuration not stated)	Nrf2 block inconclusive (no result: IL2 activator)
CCN1CC=C(c2c[nH]c3ccccc23)CC1	Nrf2 block 1.3µM, A549 tox-1 inconclusive | FLuc counter 3 inactive | A549 tox-2 inconclusive | Nrf2 ARE inh 0.0326µM
C[C@H]1CCC[C@@H](O)CCC/C=C/c2cc(O)cc(O)c2C(=O)O1	Nrf2 block inconclusive
CC1CCC/C=C/C2CC(O)CC2C(O)/C=C/C(=O)O1 (configuration not stated)	Nrf2 block 0.259µM, A549 tox-1 inconclusive | FLuc counter 3 inactive | A549 tox-2 inconclusive
COc1cccc(CN2CCC(n3nccc3NC(=O)CCOc3ccccc3)CC2)c1O	Nrf2 block inconclusive
Cc1cc2ccccc2n1-c1ccc(C(=O)N2CCC(C(=O)NCc3ccc(Cl)cc3)CC2)s1	Nrf2 block 7.31µM (no result: IL2 activator) | FLuc counter 3 inactive | A549 tox-2 inactive | Nrf2 ARE inh 8.2µM
C[C@H](CO)N1C[C@H](C)[C@@H](CN(C)Cc2ccc(-c3ccccc3)cc2)Oc2c(NC(=O)c3ccncc3)cccc2C1=O	Nrf2 block 20.6µM
Cc1ccc(-n2ncc(C(=O)N3CCN(c4ccc(Cl)cc4)CC3)c2C2CCN(C(=O)OC(C)(C)C)CC2)c(C)c1	Nrf2 block 14.6µM (no result: IL2 activator)
Cc1ccc2c(C)c3ccc4ccccc4c3c[n+]2c1	Nrf2 block 2.59µM, A549 tox-1 inconclusive | FLuc counter 3 inactive | A549 tox-2 inactive | Nrf2 ARE inh 5.8µM
CCN(CC)c1ccc(NC(=O)c2cccc(C)c2)cc1S(=O)(=O)Nc1ccccc1OC	Nrf2 block inconclusive
C[C@H]1CCC/C=C/C2C[C@H](O)CC2[C@H](O)/C=C/C(=O)O1 (some centres not stated)	Nrf2 block 0.146µM, A549 tox-1 inconclusive | FLuc counter 3 inactive | A549 tox-2 inconclusive
Cc1ccc(C[n+]2c(-c3ccc(C)cc3)cc(-c3ccc(C)cc3)cc2-c2ccc(C)cc2)cc1	Nrf2 block 5.17µM, A549 tox-1 18.4µM
NC(=O)c1cn(C2OC(CO)C(O)C2O)c2ncnc(N)c12 (configuration not stated)	Nrf2 block 0.461µM, A549 tox-1 inconclusive | FLuc counter 3 inactive | A549 tox-2 inconclusive | Nrf2 ARE inh 0.82µM
CC1CCOC(=O)C=CC=CC(=O)OC2CC3OC4C5OC5(C)C(O)CC4(COC(=O)C1O)C2(C)C31CO1 (configuration not stated)	Nrf2 block 0.517µM (no result: A549 tox-1) | FLuc counter 3 inactive | Nrf2 ARE inh 0.366µM
